Hit rate of the full screen: of about 290,000 compounds, about 890 (0.31%) were called active. Cut-off read from the data, not from the text of the source: active = inhibition mostly above about 52% (no sharp cut-off); inactive = mostly below about 76%. This excerpt belongs to a sample that is enriched for actives.
Test: cell-free HIV fusion peptide-binding blockers – biochemical, uHTS, fluorescence dequenching, primary screen (AID 1986)
Settings: 30 min, stronger effect = higher value
[1] = measured here: repeat confirmation average inhibition, at 18.6 µM

Row | SMILES | inhibition (at 20 µM) | inhibition [1] [%]
1 | COC(=O)c1c(C(=O)NCc2ccccc2)ncn1CC(O)COc1ccccc1 (configuration not stated) | -0.4% (inactive) | –
2 | CCCCn1c(N)c(NCc2ccccc2OC)c(=O)[nH]c1=O | 2.3% (inactive) | –
3 | Oc1ccccc1N1CCN(C(=S)NCCc2ccccc2)CC1 | 9.4% (inactive) | –
4 | O=C(Nc1cc(S(=O)(=O)N2CCCCC2)ccc1O)c1ccccc1NS(=O)(=O)c1ccc(F)cc1 | 49.5% (inactive) | –
5 | Cc1ccc(NC(=O)/C=C/c2ccco2)nc1 | 56.5% (active) | –
6 | O=C(N/N=C/c1cc([N+](=O)[O-])ccc1O)C(O)(c1ccccc1)c1ccccc1 | 15.6% (inactive) | –
7 | Cc1ccc(S(=O)(=O)/N=C2/NC(=O)/C(=C/c3ccc(Br)o3)S2)cc1 | 53.6% (active) | –
8 | Clc1ccccc1Cn1c(/C=C/c2ccco2)nc2ccccc21 | 54.5% (inactive) | 0.3
9 | Cc1cc(NC(=S)N(Cc2ccc(Br)cc2)Cc2ccc(C(=O)O)cc2)ccc1Cl | 59.2% (active) | –
10 | COC(=O)N=Nc1c(O)n(Cc2ccccc2)c2ccccc12 | -1.9% (inactive) | –
11 | CCc1ccc(-c2cc3c(=O)n(CC(=O)NCCN4CCCCC4C)nc(C)n3n2)cc1 (configuration not stated) | -0.3% (inactive) | –
12 | C=CCOC(=O)CCC(=O)Nc1cc(OC)nc(OC)n1 | -0.6% (inactive) | –
13 | Cc1ccc(NC(=O)c2ccccc2NS(=O)(=O)c2ccc(Cl)s2)cc1 | 56.3% (inactive) | 29
14 | O=C(Cc1ccc(Cl)cc1)NCC(=O)N1CCN(c2ccccc2)CC1 | 0.4% (inactive) | –
15 | Cc1c(NC(=O)/C(=C/c2cccs2)c2cccs2)c(=O)n(-c2ccccc2)n1C | 6.2% (inactive) | –
16 | Cc1cc(NC(=O)COC(=O)CCS(=O)(=O)c2ccc(Cl)cc2)no1 | 1.1% (inactive) | –
17 | O=c1[nH]c2c(cc1CNCCN1CCOCC1)c(-c1cccc(F)c1)nn2-c1ccccc1 | -1.4% (inactive) | –
18 | c1ccc(Oc2ncnc3sccc23)cc1 | -1.5% (inactive) | –
19 | CC1=C(C#N)c2nc(N)c(C#N)c(C)c2/C1=C\c1ccc(C)cc1 | 15.6% (inactive) | –
20 | COC/C=C/C1=CC2=CC(=O)C(C)(OC(=O)C3CCCC3)C(=O)C2=CO1 (configuration not stated) | 35.3% (inactive) | –
21 | Cc1cccc(C)c1NC(=O)C(Cl)=C(Cl)Cl | 0.7% (inactive) | –
22 | O=C(O)c1ccc(-n2ncc3c2/C(=C/c2cccc([N+](=O)[O-])c2)CC3)cc1 | 66.7% (active) | –
23 | N#Cc1ccc(CSc2nnc(NC(=O)CN3C(=O)C4CC=CCC4C3=O)s2)cc1 (configuration not stated) | 6.4% (inactive) | –
24 | COc1cc(/C=C2\S/C(=N/S(=O)(=O)Cc3ccccc3)NC2=O)c([N+](=O)[O-])cc1OC | 25.9% (inactive) | –
25 | O=C(Oc1ccc2c(c1)O/C(=C\c1ccncc1)C2=O)c1ccccc1 | 86.3% (inactive) | 3
26 | CCN1CCc2c(sc(NC(=O)C3COc4ccccc4O3)c2C(N)=O)C1 (configuration not stated) | -0.3% (inactive) | –

Row | SMILES | inhibition (at 20 µM) | inhibition [1] [%]
27 | CC(C(=O)N1CCc2ccccc21)n1cccc1 (configuration not stated) | -2.3% (inactive) | –
28 | Cc1cc(S(=O)(=O)N2CCN(c3ccccn3)CC2)c(C)cc1Cl | -0.6% (inactive) | –
29 | O=C(CN1CCN(c2ccccc2F)CC1)c1c[nH]c2ccc(F)cc12 | 4% (inactive) | –
30 | CC(NCCc1ccc(S(N)(=O)=O)cc1)C(=O)NCCc1ccc(F)cc1 (configuration not stated) | 0.6% (inactive) | –
31 | O=C(/C=C/c1ccco1)Nc1cccc(NC(=O)/C=C/c2ccco2)n1 | 93.3% (inactive) | 1.5
32 | O=c1c(/C=N/O)c(Nc2ccccc2)nc2ccccn12 | -2.7% (inactive) | –
33 | CC(C)NC(=O)/C(C#N)=C\c1ccc(N(C)C)o1 | 78.6% (active) | 59.9
34 | Cc1ccc(C)c2[nH]c(=O)c(CN(Cc3nnnn3C3CCCCC3)CC3CCCO3)cc12 (configuration not stated) | -0.9% (inactive) | –
35 | C/C=C\C=C/C(=O)Nc1cccc(C2=NOC3(C2)C[C@H](C(N)=O)N(C(=O)c2ccc(OC)cc2)C3)c1 (some centres not stated) | 5.2% (inactive) | –
36 | O=C(O)c1cc(C(=O)O)cc(-c2ccc(/C=c3/sc4nc5ccccc5n4c3=O)o2)c1 | 63.3% (active) | –
37 | CCOC(=O)c1sc(=S)n(C)c1NC(=O)c1cccc(Br)c1 | -0.1% (inactive) | –
38 | CCOC(=O)N1CCc2c(sc3ncn(C)c(=O)c23)C1 | -2.6% (inactive) | –
39 | COc1ccc(C2/C(=C(/O)c3ccc(F)cc3)C(=O)C(=O)N2c2ccccn2)cc1OC (configuration not stated) | 0.2% (inactive) | –
40 | COc1ccc(OC)c(NC(=O)Cc2nn(C)c(=O)c3ccccc23)c1 | 2.9% (inactive) | –
41 | CC(C)c1onc(C(=O)NCCc2ccccc2)c1[N+](=O)[O-] | -0.8% (inactive) | –
42 | COc1cc(/C=C(/C#N)c2nc(-c3cc4ccccc4oc3=O)cs2)cc([N+](=O)[O-])c1O | 66.8% (active) | –
43 | Nc1c(C(=O)NC2CC2)sc2nc3c(c(-c4ccco4)c12)CC/C3=C/c1ccco1 | 64.6% (inactive) | 21.7
44 | O=C(NNC(=O)c1ccc([N+](=O)[O-])cc1)c1ccc(Br)cc1 | 2% (inactive) | –
45 | CCS(=O)(=O)C1=NN2C(=N)/C(=C\c3ccc(OS(=O)(=O)c4ccccc4)cc3)C(=O)N=C2S1 | 39.1% (inactive) | –
46 | COC(=O)COc1ccc(C2Nc3c(Cl)ccc(C(=O)O)c3C3C=CCC32)cc1 (configuration not stated) | 62.9% (active) | –
47 | CC(=O)Nc1ccc(C(=O)/C=C/c2ccco2)cc1 | 36% (inactive) | –
48 | COc1cc(/C=C2/C(=O)NN(c3cccc(C)c3)C2=O)cc([N+](=O)[O-])c1O | 30.3% (inactive) | –
49 | c1ccc(-c2nc3ccccc3c3nncn23)cc1 | -1.8% (inactive) | –
50 | COc1cccc(NC(=O)Cn2nnc(C(=O)Nc3cc(Cl)ccc3OC)c2N)c1 | 1.3% (inactive) | –
51 | N#Cc1c(-c2ccccc2)cc(-c2ccco2)c(C#N)c1N | 70.5% (active) | –

— PubChem BioAssay AID1986 (Sanford-Burnham Center for Chemical Genomics, 2009)
